FBA Mtb inh: inhibits M. tuberculosis FBA enzyme; P9WQA3; purified M. tuberculosis FBA, fluorescence read-out; inhibition, % at 1 µM; 360,000 tested, 2.3% active; AID 588726; in the data active = inhibition above about 27%
Target sequence (P9WQA3 whole entry, looked up): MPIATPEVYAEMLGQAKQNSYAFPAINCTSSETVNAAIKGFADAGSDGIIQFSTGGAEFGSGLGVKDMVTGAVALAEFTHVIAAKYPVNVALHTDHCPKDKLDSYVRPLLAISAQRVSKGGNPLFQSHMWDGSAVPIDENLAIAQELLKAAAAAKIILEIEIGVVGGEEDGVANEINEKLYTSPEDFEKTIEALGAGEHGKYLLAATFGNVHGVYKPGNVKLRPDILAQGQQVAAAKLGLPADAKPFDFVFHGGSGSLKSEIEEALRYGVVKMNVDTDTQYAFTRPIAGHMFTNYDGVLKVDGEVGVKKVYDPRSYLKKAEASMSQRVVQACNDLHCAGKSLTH
PrPC TRFRET: reduces human prion protein on the cell surface. AID 720596. cell surface PrPC, TR-FRET read-out. inhibition, % at 13.8 µM. 370,000 tested, 0.43% active. P04156; in the data active = inhibition above about 24%
TcdB inh: TcdB glycohydrolase inhibition | P18177 | TcdB glycohydrolase enzymatic assay, plate reader | inhibition, % at 9.99 µM | 350,000 tested, 0.24% active; in the data active = inhibition above about 10%
GDH-TPI counter: counter-screen for M. tuberculosis FBA inhibitors: GDH-TPI coupled enzymes; GDH-TPI coupled enzyme counterscreen, NADH absorbance; inhibition, % at 4.8 µM; 360,000 tested, 1.2% active; AID 588335; in the data active = inhibition above about 30%
Yp Topo-I inh: inhibitors of Yersinia pestis topoisomerase I; Y. pestis Topo-I cleavage product accumulation, plate reader; activity, % at 10 µM; 360,000 tested, 0.064% active; in the data active = activity above about 50%, passing the limit was not always enough
Large screens that a line does not name were inactive. Hits are enriched below; roughly 3.2% of the tested compounds scored in any of these assays.

CO[C@H]1CN(C)C(=O)c2ccc(NC(=O)Nc3cc(F)ccc3F)cc2OC[C@H](C)NC[C@@H]1C	none (no result: FBA Mtb inh, PrPC TRFRET, GDH-TPI counter, Yp Topo-I inh)
CC(=O)N1c2ccccc2-c2nc3ccccc3n2C1C (stereo unspecified)	none
COc1ccccc1/C=C/C=N/NC(=O)c1ccncc1	GDH-TPI counter 43.6
COc1ccccc1-n1c(N)c(C(=O)NCC2CCCO2)c2nc3ccccc3nc21 (stereo unspecified)	FBA Mtb inh 113 (no result: TcdB inh)
Cc1ccsc1/C=N/N=C/c1sccc1C	GDH-TPI counter 33.3
Cn1c(CN2CCN(CCO)CC2)c(C#N)c2ccccc21	GDH-TPI counter 31
Cc1cc2nc3c(c(=O)n2[nH]1)CCCC3	none (no result: TcdB inh)
Cc1nn(C)c(C)c1/C=C1/SC(=S)NC1=O	GDH-TPI counter 35
N#CC(C#N)=CNc1cccnc1	GDH-TPI counter 43.0
Cc1noc(C)c1NC(=O)N(C)C[C@@H]1Oc2ncc(C#CC(C)C)cc2C(=O)N([C@H](C)CO)C[C@@H]1C	none (no result: FBA Mtb inh, PrPC TRFRET, GDH-TPI counter, Yp Topo-I inh)
CCN(C[C@H]1[C@H](c2ccccc2)[C@@H](CO)N1S(C)(=O)=O)C(=O)C1CCCC1	none (no result: FBA Mtb inh, PrPC TRFRET, GDH-TPI counter, Yp Topo-I inh)
COCC(=O)N1C[C@@H](C)[C@@H](OC)CN(C)C(=O)c2cc(NC(=O)NC(C)C)ccc2OC[C@H]1C	none (no result: FBA Mtb inh, PrPC TRFRET, GDH-TPI counter, Yp Topo-I inh)
O=C1c2ccccc2NC(c2ccncc2)N1c1ccccn1 (stereo unspecified)	FBA Mtb inh 53.6 (no result: TcdB inh)
CCC(=O)N(C)C[C@@H]1Oc2cc(-c3cccc(F)c3)ccc2S(=O)(=O)N([C@@H](C)CO)C[C@@H]1C	none (no result: FBA Mtb inh, PrPC TRFRET, GDH-TPI counter, Yp Topo-I inh)
CC(=O)c1cccc(NC(=O)c2ccc([N+](=O)[O-])o2)c1	GDH-TPI counter 46
COc1ccc(NS(=O)(=O)c2cccc(C(=O)NN=Cc3cc(Br)c(O)c(Br)c3)c2)cc1	GDH-TPI counter 41
COc1ccc(C(=O)NCCCNC(=O)c2cc3ccccc3[nH]2)cc1OC	none
C[C@@H]1CN([C@@H](C)CO)C(=O)c2cc(N(C)C)ccc2O[C@@H]1CN(C)C	none (no result: FBA Mtb inh, PrPC TRFRET, GDH-TPI counter, Yp Topo-I inh)
CC(=O)C(C)Oc1ccc2c3c(c(=O)oc2c1)CCCCC3 (stereo unspecified)	FBA Mtb inh 176.2 (no result: TcdB inh)
COc1cc(OC)cc(-c2c(-c3ccc(F)cc3)c3cc(-c4ccc(OC)nc4)ccc3n2C)c1	none
NC(=S)N/N=C/c1ccc(-c2ccc(SC(F)F)cc2)o1	GDH-TPI counter 45
C[C@@H]1CN([C@@H](C)CO)S(=O)(=O)c2ccc(C3=CCCC3)cc2O[C@@H]1CN(C)C	none (no result: FBA Mtb inh, PrPC TRFRET, GDH-TPI counter, Yp Topo-I inh)
COc1ccc2cc3cc(C(=O)NCCN4CCN(c5ccccc5F)CC4)oc3nc2c1	FBA Mtb inh active, GDH-TPI counter 34.3 (no result: TcdB inh)
O=C(NCc1cccnc1)c1ccccc1Br	none (no result: TcdB inh)
CC(=O)Oc1ccc(/C=C(\NC(=O)c2cccc(Br)c2)C(=O)Nc2ccc(C(=O)O)cc2)cc1	GDH-TPI counter 32
COc1ccc(C(=O)c2c[nH]c(C(=O)NCCCn3ccnc3)c2)cc1	none
CCOc1[nH]n(-c2ccccc2)c(=O)c1C=NCC(=O)OC	none
CC(C)C(=O)c1ccc(O)c(O)c1	GDH-TPI counter 37.7
CCOc1ccc(CCN2C(=S)N([C@@H](CC(C)C)CN3CCCC3CN3C(=S)NC[C@@H]3Cc3ccc(O)cc3)C[C@@H]2Cc2ccccc2)cc1 (stereo partly specified)	GDH-TPI counter 38
Cc1cc(C(=O)N/N=C/C=C/c2ccc([N+](=O)[O-])cc2)n[nH]1	GDH-TPI counter 41.4
COc1ccc(CNC(=O)Nc2ccc3c(c2)c(=O)n(C)n3Cc2cc(C)cc(C)c2)cc1	FBA Mtb inh 168
Cc1cc(NC(=O)CSc2nnc(-c3ccccc3)n2Cc2ccco2)no1	none (no result: TcdB inh)
CC(c1ccccc1)n1c(SCC(=O)N2CC(=O)Nc3ccccc32)nc2ccccc2c1=O (stereo unspecified)	none (no result: TcdB inh)
CC(C)=CCn1c2ccc(NC(=O)NCc3ccc(F)cc3)cc2c(=O)n1C	FBA Mtb inh 138
Cc1cccn2c(=O)c3cc(C(=O)NC4CCCCCC4)sc3nc12	none
O=C(O)C1CCN(C(=O)CCN2C(=O)S/C(=C\c3ccccc3)C2=O)CC1	GDH-TPI counter 35
CCOC(=O)c1oc2nc(C(C)C)c3c(c2c1N)CCC3	FBA Mtb inh 124 (no result: TcdB inh)
COc1cc2ncnc(NCc3ccco3)c2cc1OC	none
C[C@@H]1CN([C@@H](C)CO)C(=O)c2cc(NC(=O)Cc3cn(C)c4ccccc34)ccc2O[C@@H]1CN(C)S(=O)(=O)c1cn(C)cn1	none (no result: FBA Mtb inh, PrPC TRFRET, GDH-TPI counter, Yp Topo-I inh)
Cc1cc(C)cc(N2C(=O)NC(=O)/C(=C\c3cccn3-c3ccccc3)C2=O)c1	Yp Topo-I inh 53 (no result: TcdB inh)
CCNC(=O)[C@H]1[C@H](CO)[C@H]2Cn3c(cccc3=O)[C@@H]1N2CC1CCOCC1	none (no result: FBA Mtb inh, PrPC TRFRET, GDH-TPI counter, Yp Topo-I inh)
COc1cc(OC)cc(C(=O)NNC(=O)c2ccccn2)c1	PrPC TRFRET 25
CCc1ccc(OCC(=O)N(C)CCC#N)c(Br)c1	none (no result: TcdB inh)
CN(C)c1ccc(NC(N)=S)cc1	none
CCc1nc(SCC(=O)N2CCCC2)c2ccccc2n1	none
CCNC(=O)Nc1ccc2c(c1)c(=O)n(C)n2CC=C(C)C	FBA Mtb inh 173
COc1ccccc1/C=N/NC(=O)CC(=O)NCc1ccccc1	TcdB inh 11
C[C@H]1CN([C@@H](C)CO)C(=O)c2cccc(NS(=O)(=O)c3cn(C)cn3)c2O[C@H]1CN(C)S(=O)(=O)c1ccccc1	none (no result: FBA Mtb inh, PrPC TRFRET, GDH-TPI counter, Yp Topo-I inh)
CN1c2ccccc2-c2nc3ccccc3n2C1c1cccs1 (stereo unspecified)	FBA Mtb inh active
CCc1cc2c3c(c(=O)oc2cc1OC(C)C(=O)O)CCCC3 (stereo unspecified)	FBA Mtb inh 158.7
Cc1nc2cc(C(=O)O)ccc2s1	none (no result: TcdB inh)
Cc1ccc(-c2nc3ccccc3s2)cc1S(=O)(=O)N1CCCC1	none (no result: PrPC TRFRET)
Clc1ccc(-c2nc3ccc(Cl)cn3c2Cc2ccccc2)cc1	TcdB inh 13
COc1ccc(NC(=O)N(C)C[C@H]2Oc3ccc(NC(=O)Nc4ccc(F)cc4)cc3C(=O)N([C@@H](C)CO)C[C@H]2C)cc1	none (no result: FBA Mtb inh, PrPC TRFRET, GDH-TPI counter, Yp Topo-I inh)
Cc1ccc2nc3c(cc(C(=O)NC4CCS(=O)(=O)C4)n3Cc3ccccc3)c(=O)n2c1 (stereo unspecified)	FBA Mtb inh active
C[C@@H]1CN([C@@H](C)CO)C(=O)c2cccc(NC(=O)Nc3ccc(F)cc3)c2O[C@H]1CN(C)CC1CC1	none (no result: FBA Mtb inh, PrPC TRFRET, GDH-TPI counter, Yp Topo-I inh)
COc1cccc(/C=C(/C#N)c2nc3ccccc3[nH]2)c1OC(C)C(=O)O (stereo unspecified)	none
COc1ccccc1C1c2[nH]c3ccccc3c2CCN1Cc1ccc(NC(C)=O)s1 (stereo unspecified)	GDH-TPI counter 32
